Experimental findings from PubChem BioAssay (NCI) are described below.

The experiment has as its system HL-60(TB) leukemia. Briefly: NCI-60 one-dose screen, 48 h (100 = growth as untreated, 0 = no growth, -100 = all killed). The note with it: 10 µM unless noted.

This is part of a sample that, as a whole, favours compounds with a hit. Of some 83,000 tested, about 20% had one in any assay.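 The endpoint reported here, percent growth, reads 100 for growth as untreated, 0 for no net growth and -100 for all cells dead.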 Unmarked numbers belong to inactive results. The source made the active and inactive calls. The calls were made as follows: active = growth percent below 10; inactive = the rest.

Consider `COc1ccccc1N1CCN(C2=C(Cl)C(=O)c3ncccc3C2=O)CC1`, for which the growth was 12.5%.

With `NC(N)=Nc1ccc(Oc2cccc(Nc3cccc(C(F)(F)F)c3)c2)cn1`, the growth is -64.4% (active).

With `O=C(CCC(=O)N1CCOCC1)OCCCCCCSc1ccc([N+](=O)[O-])c2nonc12`, the growth is -45.4% (active). `CCNC(=O)Oc1ccc(/C(=C(/C)c2ccc(OC)cc2)c2ccc(OCCN3CCCCCC3)cc2)cc1`: the growth was 22.5%. Then `Cc1occc1-c1nc2s/c(=C\c3cn(-c4ccccc4)nc3-c3ccccc3)c(=O)n2n1`, with 102%; and `CN(C)C(=O)c1cc(-c2ccc3ncnc(NCc4ccccc4)c3c2)cnc1N`, with 116%. With `CCc1cc(O)ccc1Nc1cc(-c2ccc(-n3cccn3)cc2)[nH]n1`, the growth is 58.6%. Then `Cn1cc(-c2nn3cc(-c4ccncc4)nc3s2)c2cc(F)ccc21`, with -1.16% (active); and `NC(=O)c1c(NC(=O)c2cccc(C(F)(F)F)c2F)sc2c1CCC(=O)C2`, with 15%; and `COc1ccc([C@@H]2c3[nH]c4ccccc4c3C[C@H]3C(=O)N(C4CCN(CC5CCCCC5)CC4)CC(=O)N23)c(OC)c1`, with 47.7%. As for `COc1ccccc1C(=O)Nc1cccc2c1C(=O)C(=O)C=C2`, the growth is 9.19% (active). Then `Cc1ccc(NC(=O)N[C@@H](Cc2cc(F)cc(F)c2)C(=O)NC2C(=O)N3C[C@H](O)C[C@H]3C(=O)N3CCCC[C@H]3C(=O)N[C@@H](CO)C(=O)N3C[C@H](C)C[C@H]3C(=O)O[C@H]2C)c(F)c1` (some centres not stated), with 16.2%; and `CS(=O)(=O)Nc1cc(-c2ccc3ncc(C#N)c(NCc4ccccc4O)c3c2)cnc1Cl`, with 12.4%; and `Oc1ccc(CSc2nnc(-c3cnccn3)n2-c2ccccc2)c2cccnc12`, with 14.4%.

Consider `N/C(=N\C(N)=N\c1nc2ccccc2s1)c1ccncc1Cl`, for which the growth was 6.91% (active). Then `O=C1Nc2cc(Cl)ccc2/C1=C\c1ccc(OCc2ccccc2)cc1`, with 113%; and `O=[N+]([O-])c1cc(/C=N/Nc2nc(N/N=C/c3ccc(Cl)c([N+](=O)[O-])c3)nc(N3CCCCC3)n2)ccc1Cl`, with 41.9%; and `Oc1ccc(CSc2nnc(-c3ccncc3)o2)c2cccnc12`, with 8.26% (active). The figure for `Nc1ccc(Nc2ncnc3sc4c(c23)CCN(Cc2ccccc2)C4)cc1` is 102%. The figure for `Clc1ccc2oc3c(NCCCN4CCOCC4)c4ccccc4nc3c2c1` is 20.8%. On to `CN1CCN(c2ccc3c(c2)nc(NNC(=O)c2ccncn2)c2cccn23)CC1`, for which the growth was 10.4%. Then `N#Cc1nc(-c2ccccc2)oc1S(=O)(=O)N1CCN(CCc2ccccn2)CC1`, with 5.71% (active); and `C#C[C@]1(O)CC[C@H]2[C@@H]3CC=C4c5sc(Nc6cccc(C)n6)nc5CC[C@]4(C)[C@H]3CC[C@@]21C`, with -8.95% (active). As to `CCCCCc1ccc(S(=O)(=O)Nc2cccc(-c3csc(NC(=O)CNCCN(C)C)n3)c2)cc1`, the growth was 63%. The figure for `CCn1c2ccc(/C=N/NS(=O)(=O)CCN(C)C)cc2c2cc(/C=N/NS(=O)(=O)CCN(C)C)ccc21` is 103%; for `Clc1ccc2c(N/N=C/c3c[nH]c4ccccc34)ccnc2c1` it is -34.7% (active); for `COc1cc(-c2nn(C(C)(C)C)cc2-c2ccnc(NCCCNS(=O)(=O)c3ccc(F)cc3)n2)ccc1Cl` it is 101%. The figure for `O=C(/C=C/C=C/c1csc(Br)n1)NO` is 58.4%; for `COc1ccc(-c2csc(N/N=C/c3c(-c4ccc(S(C)(=O)=O)cc4)nc4ccccn34)n2)cc1` it is 103%. Turning to `O=C(/C=C/c1cn(-c2ccccc2)nc1-c1ccc(Cl)cc1)c1cc2ccccc2oc1=O`, the growth was 85.6%. The figure for `COc1cccc(N2CCN(C3=C(Cl)C(=O)c4ncccc4C3=O)CC2)c1` is 9.82% (active); for `COc1ccc(C2CC(c3cccc(OCCCCOc4cccc(C5=NN(C(C)=O)C(c6ccc(OC)cc6)C5)c4)c3)=NN2C(C)=O)cc1` (configuration not stated) it is 46.2%; for `O=C(Nc1ccccc1)Nc1nc2ccc([N+](=O)[O-])cc2[nH]1` it is 70.2%.

Take `CC1CCc2c(sc3nc(SCC(=O)N/N=C/c4cccc(O)c4O)n(-c4ccccc4)c(=O)c23)C1` (configuration not stated): the growth was 93.6%. Turning to `CC1=NC2=NN3C(=NN2C(c2ccccc2)=C1)N=NC(c1ccc(Br)cc1)=C3c1ccc(Br)cc1`, the growth is 115%. Then `Cn1c(SCC(=O)c2ccc(Br)cc2)nc2ccccc2c1=O`, with 92.1%; and `CCCCSC1=C(Cl)CN(c2ccc(Cl)cc2)C1=O`, with 85.4%.
